# Results reported in the supplement of paper PMC4237247.
# Structures can show the parent of a compound that is named as a salt.
# Tested on: HeLa
# Assay: percent cells in G1 phase; higher = more G1 arrest
# Conditions: 10 µM; 20 h
# Description: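 HTS of 79,827 drug-like compounds at 10 uM. HeLa cells in 384-well plates were treated for 20 h, fixed, stained with Vybrant DyeCycle Green and scanned on an Acumen eX3 cytometer to give per-well cell cycle profiles (% cells in each phase). The plate Z' was 0.51. Only hits are listed: G1 hits >4 SD and S hits >5 SD from the mean.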
row,SMILES,percent cells in G1 phase [%]
1,Cc1ccc(-c2cc(-c3ccccc3Cl)[nH]n2)c(O)c1 (hit class: G1-phase inhibitor),69.2
2,COc1c(C)c2c(c(O)c1C/C=C(\C)CCC(=O)O)C(=O)OC2 [Mycophenolic acid] (hit class: S-phase inhibitor),39
3,COc1[nH]c2ccccc2c1C=NO (hit class: S-phase inhibitor),59.4
4,CC(=O)C1=C(O)C(=O)N(CC(=O)O)C1c1ccccc1F (configuration not stated) (hit class: S-phase inhibitor),61.1
5,Cc1cc([N+](=O)[O-])ccc1NCc1ccc(F)c(F)c1 (hit class: G1-phase inhibitor),69.8
6,CC[C@@H](C(=O)[C@@H](C)[C@@H](O)[C@H](C)CCc1ccc(C)c(O)c1C(=O)O)[C@H]1O[C@](CC)([C@H]2CC[C@](O)(CC)[C@H](C)O2)C[C@@H]1C [Lasalocid sodium salt] (hit class: G1-phase inhibitor),73.9
7,C[C@@H]1CCC[C@H](C)N1NC(=O)c1ccc(Cl)c(S(N)(=O)=O)c1 [Clopamide] (hit class: G1-phase inhibitor),70.5
8,C[C@@H]1C[C@H]2[C@@H]3C[C@H](F)C4=CC(=O)C=C[C@]4(C)[C@@]3(Cl)[C@@H](O)C[C@]2(C)[C@H]1C(=O)COC(=O)C(C)(C)C [Clocortolone pivalate] (hit class: S-phase inhibitor),43.2
9,O=C(COc1ccc(Cl)cc1)NC(Cc1c[nH]c2ccccc12)C(=O)O (configuration not stated) (hit class: G1-phase inhibitor),69
10,c1ccc2c(c1)Nc1nc3ccccc3nc1O2 (hit class: G1-phase inhibitor),70.5
11,Nc1ccn([C@H]2CC[C@@H](CO)O2)c(=O)n1 [Zalcitabine] (hit class: S-phase inhibitor),45.1
12,Cc1cc(N2CCCCC2)c(F)cc1[N+](=O)[O-] (hit class: S-phase inhibitor),44.7
13,COc1ccc(CSc2nncn2N)cc1 (hit class: S-phase inhibitor),61.4
14,O=C1c2c(O)ccc(O)c2C(=O)c2c(NCCNCCO)ccc(NCCNCCO)c21 [Mitoxantrone dihydrochloride] (hit class: G1-phase inhibitor),70
15,Cn1c(SCc2ccccc2)nc2ccccc2c1=O (hit class: S-phase inhibitor),60
16,COc1ccc(C(=O)c2coc3ccc(OC)cc3c2=O)cc1 (hit class: G1-phase inhibitor),70.5
17,CCN(CC)Cc1c(O)ccc2c(=O)c(-c3ccccc3)coc12 (hit class: S-phase inhibitor),55.9
